Sfp inh = qHTS Assay for Inhibitors of Bacillus subtilis Sfp phosphopantetheinyl transferase (PPTase) | AID 1490, 2009 | 4'-phosphopantetheinyl transferase ffp (Bacillus subtilis), Q9F4F7 | Biochemical Sfp PPTase activity, qHTS | Potency, µM, without a hit: largest response in the series, negative = inhibition, most hits filed as inhibitors | actives 3.5% (n = 310,000);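 also: the enzyme is Sfp with the accession as filed and its product quenches rhodamine fluorescence; 0% = enzyme reaction without inhibitor and -100% = no enzyme wells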
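After 15 min at room temperature with compound, 15 nM Sfp received 5 uM rhodamine-CoA plus 12.5 uM BHQ-2-ybbR (50 mM Hepes pH 7.6, 10 mM MgCl2). Rate came from the fluorescence difference over 30 min, ex 525/em 598 nm.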
Epigenetic derep = Quantitative High-Throughput Screen for Regulators of Epigenetic Control; murine LDR cells, GFP reporter derepression, 30 h; Potency, µM (titrated, usually from 53.9 µM), inactives show top-dose GFP activation, usual class: activators; actives 0.2% (n = 280,000); AID 1865, 2009; also: % of control where 0% means no effect; nearly all actives have a fitted effect of over 60% in size
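Reporter derepression read as number of fluorescent GFP-positive objects, 20-120 um in size, counted by laser-scanning cytometer. Mouse LDR line with an epigenetically silenced CMV-GFP locus; compound incubation 30 h, 37 C.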
NPSR antag = qHTS Assay for Antagonists of the Neuropeptide S Receptor: cAMP Signal Transduction. AID 1461, 2008. CHO-NPSR cells, cAMP TR-FRET, antagonist mode. Q6W5P4. Potency, µM (series often up to 38.3 µM), inactives show at the top dose activity change, negative = inhibition, most hits filed as inhibitors. actives 1% (n = 220,000); also: % is scaled to controls: 0 for no effect and ±100 for the full control effect; nearly all actives have a fitted effect of over 50% in size
Target sequence (Q6W5P4 whole entry, looked up): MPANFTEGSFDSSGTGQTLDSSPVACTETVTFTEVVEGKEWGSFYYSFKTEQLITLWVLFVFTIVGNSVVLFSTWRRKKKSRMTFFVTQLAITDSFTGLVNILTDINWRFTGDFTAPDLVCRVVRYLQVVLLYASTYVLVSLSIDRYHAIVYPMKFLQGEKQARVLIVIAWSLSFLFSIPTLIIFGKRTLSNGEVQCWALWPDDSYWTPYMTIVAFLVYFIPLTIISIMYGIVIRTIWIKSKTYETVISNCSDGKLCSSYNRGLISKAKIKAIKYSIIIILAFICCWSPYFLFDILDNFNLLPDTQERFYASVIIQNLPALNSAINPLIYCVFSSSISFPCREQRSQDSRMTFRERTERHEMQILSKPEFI
IMPase Li cell = qHTS Assay for Identifying the Cell-Membrane Permeable IMPase Inhibitors: Potentiation with Lithium; CHO-M1 cells, IP1 TR-FRET (IP-One), carbachol + lithium; Potency, µM (doses to about 59.4 µM), without a hit: at the top dose activity, negative = IMPase inhibition, actives largely listed as inhibitors; actives 0.35% (n = 210,000); AID 1457, 2008;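 also: IP1 builds up when IMPase is blocked and the TR-FRET signal falls; plate controls were basal vehicle for no effect and high inhibitor control for full effect; nearly all actives have a fitted effect of over 50% in size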
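Lithium-sensitised IP1 accumulation assay; M1-expressing CHO cells treated 30 min at 37C with compound. Competitive antibody detection by time-resolved FRET followed a 10 min room-temperature lysis step.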
KDM4E inh = qHTS Assay for Inhibitors of Human Jumonji Domain Containing 2E (JMJD2E); Lysine-specific demethylase 4E (Homo sapiens), B2RXH2; JMJD2E catalytic domain, FDH-coupled NADH fluorescence (FDH is formaldehyde dehydrogenase); Potency, µM (series often up to 57.1 µM), inactives show at the highest dose activity change, negative = inhibition, hits mostly inhibitors; actives 1.6% (n = 230,000); AID 2147, 2009; active = well fitted inhibition curve with a large enough effect, not every such curve was filed as active; inconclusive = small, poorly fitted or top-dose-only effect, or another doubt; inactive = no such curve, though single readings can be large or run the other way;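 also: 0% = wells with enzyme and -100% = buffer wells without enzyme; nearly all actives have a fitted effect of over 50% in size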
Target sequence (B2RXH2 1-337 limits assumed): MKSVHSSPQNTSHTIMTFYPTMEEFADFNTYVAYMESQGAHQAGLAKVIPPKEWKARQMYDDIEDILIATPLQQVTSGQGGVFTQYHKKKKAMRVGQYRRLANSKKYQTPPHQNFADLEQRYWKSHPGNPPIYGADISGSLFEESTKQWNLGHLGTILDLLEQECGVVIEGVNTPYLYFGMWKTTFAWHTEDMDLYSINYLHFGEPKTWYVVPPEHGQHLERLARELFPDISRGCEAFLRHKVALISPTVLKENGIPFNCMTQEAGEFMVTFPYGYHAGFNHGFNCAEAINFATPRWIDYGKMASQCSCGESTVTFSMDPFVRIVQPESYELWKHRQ
KAT2A inh = qHTS Assay for Inhibitors of GCN5L2 | Histone acetyltransferase KAT2A (Homo sapiens), Q92830 | GCN5L2 HAT assay, ThioGlo1 CoA-SH fluorescence | Potency, µM (series often up to 58.9 µM), for inactives: at the top dose activity change, negative = inhibition, most hits filed as inhibitors | actives 0.21% (n = 390,000); also: % is scaled to controls: 0 for no effect and ±100 for the full control effect
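qHTS, 1536-well. 20nM enzyme, pH 7.5 HEPES/EDTA/Tween-20 buffer; 15 min compound preinc., RT. Start: 75uM H3(1-25), 70uM AcCoA, 50uM ThioGlo1. Read Ex340/Em540 at t=0 (autofluorescence flag) and t=20 min.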
Active calls of the source: *; u = inconclusive; x = no result shown; ! = not confirmed by another sample; [ ] = another dose, or the depositor's remark. Sampled rows, rich in hits. Any-hit rate of the full collection: about 3.6%. Unless noted, calls follow the shape of the dose curve; as a rule, active = well fitted curve in the direction sought with a large enough effect; inconclusive = small, poorly fitted or top-dose-only effect, or another doubt; inactive = no such curve, though single readings can be large; an effect the other way counts as inactive or inconclusive. Potency is read from the fitted curve at half-maximal effect.

SMILES	Sfp inh	Epigenetic derep	NPSR antag	IMPase Li cell	KDM4E inh	KAT2A inh
CC1(OC(=O)c2ccc(Cl)nc2)C(=O)C=C2C=C(C3CC3)OC=C2C1=O (centres undefined)	0.8%	-0.3%	x	3.2%	-3.9%	x
COc1ccc(-c2oc3ccc(C)cc3c(=O)c2O)cc1OC	0.9%	u	x	-9.6%	u	x
Cc1cc(C#N)c(C)n1-c1cc(S(=O)(=O)N2CCOCC2)ccc1N1CCCC1	39.8µM*	-0.7%	u	-0.7%[38.3 µM]	0.0%	x
CCNS(=O)(=O)c1ccc(C)cc1	x	x	x	-0.5%	x	x
Cc1ccc(-c2nc3ccccn3c2Nc2ccccc2)o1	20µM*	-1.1%	-7.0%	3.0%	u	u
COc1ccccc1/C=C/C=N/n1c(-c2n[nH]c3c2CCC3)n[nH]c1=S	22.4µM*	3.3%	53.2%	x	u	-25.5%
Cc1ccc2[nH]c(-c3ccc(F)cc3F)cc(=O)c2c1	u	-1.5%[96.6 µM]	x	-12.3%	x	-0.3%[88.6 µM]
Cc1ccc(-n2c3c(c(=O)[nH]c2=O)C(NC(=O)C(C)(C)C)(C(F)(F)F)C(=O)N3)cc1 (centres undefined)	x	-1.0%	x	x	x	-5.3%
CC(=O)O[C@H]1C(=O)[C@@]2(C)[C@H]([C@H](OC(=O)c3ccccc3)[C@]3(O)C[C@H](OC(=O)[C@H](O)[C@@H](NC(=O)c4ccccc4)c4ccccc4)C(C)=C1C3(C)C)[C@]1(OC(C)=O)CO[C@@H]1C[C@@H]2O	50.1µM*!	0.3%	x	16.1%	10.0%	-14.4%
S=c1[nH]nc(-c2ccco2)n1/N=C/C=C/c1ccco1	-41.6%	-0.9%	-24.2%	6.0%	-13.1%	-10.2%
O=C(CN1CCN(c2ccccc2)CC1)Nc1nnc(-c2ccccc2)s1	7.7%	0.0%	-13.8%[46.1 µM]	-7.4%[38.3 µM]	-2.4%	1.8%
COC(=O)C1=C(C)N(Cc2ccc(C)cc2)C(=O)/C1=C\c1ccc(O)c(OC)c1	50.1µM*	-1.0%	-21.9%[46.1 µM]	-4.8%[38.3 µM]	-27.5%	-19.4%
O=c1c2ccccc2sn1-c1nccs1	2.24µM*	-3.4%	0.7%	13.4%	7.94µM*	3.16µM*
COc1cc([N+](=O)[O-])cc(/C=N/NC(=O)c2cccnc2)c1O	1.0%	-0.3%	13.6%[7.67 µM]	x	8.91µM*	-20.4%
COc1ccc(-c2[nH]nc3c2C(c2ccc(OC(=O)N4CCOCC4)cc2)C(C#N)=C(N)O3)cc1 (centres undefined)	-9.8%	-1.2%	12.6µM*	6.7%[38.3 µM]	-5.4%	13.3%
Cc1ccc(C(=O)[C@@H]2[C@H]3C4COC(O4)C(=O)[C@@H]3[C@H]3C=Cc4ccccc4N32)cc1 (some centres undefined)	-27.6%	-0.3%	x	6.8%	-21.3%	x
COC(=O)c1cc2c(-c3ccccc3)c(C)c3ccccn3c-2c1C(=O)OC	-13.4%	1.0%	u	-18.8%[38.3 µM]	0.4%	-3.7%
Cc1cccc(N2C(=O)CSC23C(=O)N(CC(=O)NCCc2ccccc2)c2ccccc23)c1 (centres undefined)	x	-1.3%	x	x	x	-2.1%
O=c1c2ccccc2nc(/C=C/c2cccnc2)n1CCc1ccccc1	-9.8%	-1.0%	-36.9%	x	15.8µM*	u
N=c1n(-c2ccccc2)c(O)cc(=O)n1-c1ccccc1	4.6%	-1.3%	-11.1%[46.1 µM]	-13.7%[38.3 µM]	9.5%	-11.9%
O=C(COc1ccc(Cl)cc1Cl)NC(=S)N1CCCc2ccccc21	56.2µM*	0.6%	-17.7%[46.1 µM]	-94.5%[38.3 µM]	2.6%	-0.4%
O=c1c(CCc2ccccc2)nc2cnc(Nc3ccccc3)nc2n1Cc1cccs1	22.0%	x	x	u	x	-6.8%
CC(=O)Nc1ccc(-c2csc(N/N=C\c3ccncc3)n2)cc1	20µM*	-1.0%	-4.8%	x	-20.9%	-18.3%
Cc1ccc(C(=O)c2coc3cc([N+](=O)[O-])c(O)c([N+](=O)[O-])c23)cc1	39.8µM*	1.0%	-25.2%	9.8%	-1.9%	-12.6%
CCCn1c(-c2ccc(F)cc2)nc2c(NCCCN3CCCCC3C)nc(C)nc21 (centres undefined)	5.1%	0.9%	x	2.7%	u	x
SMILES	Sfp inh	Epigenetic derep	NPSR antag	IMPase Li cell	KDM4E inh	KAT2A inh
O=C(CN1CCCc2ccccc21)NCCc1ccc(F)cc1	79.4µM*	-0.1%	-15.7%	9.8%	u	-5.0%
CC1=C/C(=C\c2ccc(Br)o2)C(=O)O1	2.6%	1.0%	12.9%	-4.0%	u	-0.8%
CC(C)Sc1nc2[nH]ncc2c(=O)[nH]1	50.1µM*	-3.3%	8.9%	5.8%	-8.1%	1.0%
CCn1nc(C)cc1-c1nnc(SCC(=O)Nc2ccccc2)n1CCCOC	-4.3%	12.6%	7.1%	x	10.2%	-7.6%
CCc1nc2sc(C(C)=O)c(N)c2c2c1CCCC2	-21.6%	4.2%	-22.3%	x	u	-2.1%
Cc1ccc(C)c(-n2c(-c3ccncc3)n[nH]c2=S)c1	1.4%	0.3%	-0.3%	x	2.9%	-16.0%
O=C(NC(=S)Nc1ccccc1N1CCCC1)c1ccco1	31.6µM*	0.9%	u	x	-25.3%	-19.8%
O=C(N/N=C/c1cc(Cl)cc([N+](=O)[O-])c1O)NC12CC3CC(CC(C3)C1)C2	-1.5%	-1.6%	10µM*	11.8%	6.8%	u
Cc1ccc(CNC(=O)CCS(=O)(=O)c2ccc(Br)s2)o1	39.8µM*	0.0%	-5.0%[46.1 µM]	26.0%[38.3 µM]	-5.1%	-12.7%
COc1ccc(Cn2c3nc4ccccc4nc3c3c(=O)n(Cc4ccco4)c(C)nc32)cc1	7.94µM*	u	-24.7%[46.1 µM]	19.0%[38.3 µM]	u	u
Cc1ccc(NNS(=O)(=O)c2ccc(C)cc2)cc1	39.8µM*	10.4%	-18.4%[46.1 µM]	-3.2%[38.3 µM]	17.8µM*	35.5µM*
O=C(c1ccc2c(c1)N(Cc1ccc(F)cc1)C(=O)c1ccccc1S2(=O)=O)N1CCCCC1	x	0.0%	x	x	x	-13.8%
CCNc1ncc2nc(-c3ccccc3)c(=O)n(C[C@H]3CCCO3)c2n1	13.0%	x	x	-9.7%	x	u
CCCCCC(=O)N[C@@H](c1ccccc1)[C@@H](O)C(=O)O[C@H]1C[C@@]2(O)[C@@H](OC(=O)c3ccccc3)C3[C@](C)(C(=O)[C@H](OC(C)=O)C(=C1C)C2(C)C)[C@@H](O)C[C@H]1OC[C@@]31OC(C)=O (some centres undefined)	16.2%	x	x	x	x	-26.9%
O=C(CNc1ccc(Oc2ccccc2)cc1)N1CCOCC1	50.1µM*	-1.1%	1.6%[46.1 µM]	18.9%[38.3 µM]	u	-1.0%
S=C(Nc1ccc2c(c1)OCO2)Nc1ccccc1Cl	17.8µM*	-0.2%	-10.9%	x	-0.3%	-7.7%

Compound activity: PubChem, National Center for Advancing Translational Sciences (NCATS)
